From PubChem
HP1b binding inh = HP1-beta chromodomain-methylated histone interaction inhibition. P83916. AlphaScreen HP1-beta / biotin-H3K9me3 peptide binding. Potency, µM (series often up to 114 µM), inactives show at the top dose activity change, negative = inhibition, actives largely listed as inhibitors. 390,000 tested, 0.56% active; further: potency means the concentration at half of the fitted maximal effect; nearly all actives have a fitted effect of over 70% in size
Target sequence (P83916 whole entry, looked up): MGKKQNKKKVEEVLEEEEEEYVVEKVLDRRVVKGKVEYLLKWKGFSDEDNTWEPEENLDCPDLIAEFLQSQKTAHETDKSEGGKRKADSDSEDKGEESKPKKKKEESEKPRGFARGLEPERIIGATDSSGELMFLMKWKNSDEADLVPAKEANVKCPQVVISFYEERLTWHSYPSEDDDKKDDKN
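HP1-beta protein (50 nM final) preincubated 30 min at room temperature with biotinylated H3(1-18)K9me3 peptide (50 nM) in PBS pH 7.4, 0.01% Tween-20, then compound added for 30 min. AlphaScreen streptavidin donor/nickel chelate acceptor beads (10 ug/mL final), 30 min dark, luminescence read.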
VDR inhibitor = inhibitors of human vitamin D receptor; P11473; VDR-SRC2-3 peptide fluorescence polarization, 2 h; Potency, µM, inactives show max response, negative = inhibition, hits mostly inhibitors; 400,000 tested, 0.93% active; further: potency means the concentration at half of the fitted maximal effect; on the % scale 0 is the no-effect control and ±100 the full control effect
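Inhibition of the VDR/SRC2-3 peptide interaction is quantified by fluorescence polarization. Compounds (23 nl, pintool) incubate with the reagents for 2 hours at ambient room temperature.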
G9a inh = blocks human histone lysine methyltransferase G9a; Q96KQ7; G9a H3K9 monomethylation, AlphaScreen, 2 h; Potency, µM (doses to about 102 µM), for the others: at the top dose activity, negative = inhibition, actives largely listed as inhibitors; 350,000 tested, 8.8% active; AID 504332; further: potency means the concentration at half of the fitted maximal effect; on the % scale 0 is the no-effect control and ±100 the full control effect; nearly all actives have a fitted effect of over 75% in size
Target sequence (Q96KQ7 913-1193 limits assumed): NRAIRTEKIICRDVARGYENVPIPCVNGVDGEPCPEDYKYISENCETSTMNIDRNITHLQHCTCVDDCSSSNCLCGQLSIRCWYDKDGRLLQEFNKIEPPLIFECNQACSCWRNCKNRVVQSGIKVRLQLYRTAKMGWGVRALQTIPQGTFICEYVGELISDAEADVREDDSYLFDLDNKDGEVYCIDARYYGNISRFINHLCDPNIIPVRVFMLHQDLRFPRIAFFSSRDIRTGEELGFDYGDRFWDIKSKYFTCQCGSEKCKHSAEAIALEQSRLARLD
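AlphaScreen detection with an anti-monomethyl H3K9 antibody quantified product after a 2 h room-temperature reaction containing 500 nM biotinylated H3K9 peptide, 20 µM SAM and 20 nM enzyme, which had been preincubated 15 min with compound.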
BAZ2B block = BAZ2B (human) inhibition; AID 504333; Potency, µM (top dose mostly 114 µM), for the others: at the highest dose activity change, negative = inhibition, usual class: inhibitors; AlphaScreen BAZ2B-H3K14Ac peptide displacement; 360,000 tested, 4.4% active; further: potency means the concentration at half of the fitted maximal effect; on the % scale 0 is the no-effect control and ±100 the full control effect; nearly all actives have a fitted effect of over 60% in size
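Complex of BAZ2B and biotin-H3K14Ac (50 nM apiece) forms over 30 min at RT, then faces library compounds up to 110 uM for another 30 min; AlphaScreen beads added, 20 min dark incubation, luminescence read.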
JMJD2A Tudor inh = inhibitors of human JMJD2A Tudor domain; AlphaScreen JMJD2A-Tudor / H3K4me3 peptide binding; AID 504339; Potency, µM (doses to about 114 µM), for inactives: at the highest dose activity change, negative = inhibition, hits mostly inhibitors; 390,000 tested, 4.4% active; O75164; further: potency means the concentration at half of the fitted maximal effect; on the % scale 0 is the no-effect control and ±100 the full control effect; nearly all actives have a fitted effect of over 50% in size
PLK1 PBD inh = PLK1 (human) polo-box domain binding inhibition; Plk1 PBD binding of FITC phosphopeptide, fluorescence polarization; Potency, µM, inactives show max response, negative = inhibition, hits mostly inhibitors; 360,000 tested, 2.8% active; AID 720504; further: potency means the concentration at half of the fitted maximal effect; series mostly up to about 57 µM; on the % scale 0 is the no-effect control and ±100 the full control effect; nearly all actives have a fitted effect of over 65% in size
12-hLO 8HQ R1 = confirmation of human 12-lipoxygenase inhibitors, 8HQ series round 1 | purified 12-hLO, cuvette UV 234 nm product formation | shares compounds with BAZ2B block | Potency, µM, hits mostly inhibitors | 35 tested, 60% active;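 active means compounds that slowed 12-hLO product formation enough to yield a measured IC50 potency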
JMJD2E inh = JMJD2E demethylase inhibition by 8HQ compounds | shares compounds with BAZ2B block | JMJD2E demethylase, FDH-coupled NADH fluorescence (FDH is formaldehyde dehydrogenase) | Potency, µM (top dose mostly 57 µM), inactives show at the highest dose activity, negative = inhibition, actives largely listed as inhibitors | 130 tested, 89% active
ME-1 growth = ME-1 cell growth inhibition; ME-1 cell proliferation, ATP luminescence, 48 h; 140 tested, 20% active; Potency, µM (top dose mostly 56.1 µM), for inactives: at the top dose activity change, negative = inhibition, hits mostly inhibitors; shares compounds with BAZ2B block
* marks the source's active call; other numbers are inactive results; i = inactive; ? = inconclusive; . = no result shown; [ ] = another dose, or the depositor's remark. Hits are enriched below; roughly 11% of the tested compounds scored in any of these assays. Unless noted, the call rests on the fitted dose curve; in most records, active means well fitted curve in the direction sought with a large enough effect; inconclusive means small, poorly fitted or top-dose-only effect, or another doubt; inactive means no such curve, though single readings can be large; an effect the other way counts as inactive or inconclusive.

SMILES | HP1b binding inh | VDR inhibitor | G9a inh | BAZ2B block | JMJD2A Tudor inh | PLK1 PBD inh | others
Cc1ccccc1C(=O)c1cccn1CC(=O)NCCN1CCN(c2cccc(C)c2C)CC1 | ? | 5% | -6%[59 µM] | ? | 50µM* | -6%
O=C(Nc1nnc(C2=COCCO2)o1)c1cccc([N+](=O)[O-])c1 | 27% | -7% | -21% | 79µM* | -15% | -13%
CCCC(=O)c1cc(O)c(O)cc1O | . | . | . | . | . | . | ME-1 growth=-1%
COc1ccccc1N1CCN(C(=O)CCc2nnc3n(C)c(=O)c4sccc4n23)CC1 | 34% | -4% | -23%[59 µM] | 0% | -17% | .
Cc1ccc(C23CCC(=O)N2C(C(=O)O)CS3)c(C)c1 (stereo not drawn) | 8% | -1% | -10% | -18% | -17% | -7%
CC1(C)SC(C)(C)N(C=O)C1C(=O)O (stereo not drawn) | 18% | -4% | . | . | -7% | 1%
Cc1ccc(OCC(=O)Nc2ccc(S(=O)(=O)N3CCCC3)cc2)cc1 | 24% | -5% | 79µM* | 0% | -4% | -8%
O=C(NCCc1ccccc1)C(=O)NCC1OCCN1S(=O)(=O)c1ccccc1 (stereo not drawn) | 17% | 9% | -1% | -19% | 11% | 6%
O=C(COc1ccc(/C=N/NS(=O)(=O)c2ccccc2)cc1)Nc1cccc(Cl)c1 | 27% | 0% | 50µM* | 1% | -23% | 1%
O=C(c1ccccc1F)N1CCCC(C(=O)N2CCc3ccccc3C2)C1 (stereo not drawn) | -2% | -13% | 5% | -4% | -2% | -1%
O=C1C(=O)N(O)C2CCCCC2N1O (stereo not drawn) | 21% | -22% | 7.9µM* | ? | ? | 0%
COc1ccccc1CNC(=O)C1COc2ccccc2O1 (stereo not drawn) | 36% | 12% | 18%[59 µM] | 2% | 10% | -1%
CC(=O)NC(C)c1cc(F)c2cccnc2c1O (stereo not drawn) | 37% | -9% | ? | 22µM* | 79µM* | . | 12-hLO 8HQ R1=i;JMJD2E inh=23µM*
CC(=O)NC(c1cc(F)c2cccnc2c1O)C(C)C (stereo not drawn) | . | . | 4%[12.7 µM] | 79µM* | . | . | 12-hLO 8HQ R1=i;JMJD2E inh=20µM*
Cc1cccn2c(=O)c3cc(C(=O)NCc4ccccc4Cl)sc3nc12 | 28% | 10% | 3%[59 µM] | 11% | -11% | .
Cc1cc(O)c(/C=N/Nc2ccccc2Cl)c(=O)o1 | 17% | 3% | 1.4µM* | -4% | 56µM* | -7%
CCN(CC)S(=O)(=O)c1ccc2[nH]c(=O)cc(C(=O)Nc3ccccc3N3CCCC3)c2c1 | 14% | -19% | . | -15% | -10% | 5%
CC(=O)c1ccc(S(=O)(=O)N2CCN(C(C)=O)CC2)cc1 | 20% | -9% | 5% | 3% | 6% | -8%
Cc1ccc(S(=O)(=O)c2nnn3c2nc(N2CCOCC2)c2sccc23)cc1C | 57% | 1% | 0%[59 µM] | -3% | -30% | .
O=C(/C=C/c1ccncc1)c1cc(Cl)ccc1O | ? | 4% | 22µM* | 45µM* | 35µM* | -20%
COc1ccc(-c2ccc(CCC(=O)O)n2-c2ccc(Cl)cc2C)cc1 | 2% | -15% | ? | ? | ? | .
COc1ccc(C(=O)CCN2CCN(c3ccccc3F)CC2)cc1 | 51% | 22µM* | ? | -33% | -4%[11.4 µM] | 11µM*
CC(=O)NC(c1cc(Cl)c2cccnc2c1O)C1CC1 (stereo not drawn) | 84% | 2% | 13%[12.7 µM] | 32µM* | ? | . | 12-hLO 8HQ R1=3µM*;JMJD2E inh=18µM*
O=c1c(CCc2ccccc2)nc2cnc(N3CCNCC3)nc2n1Cc1ccc(F)cc1 | . | -9% | 2%[12.7 µM] | . | . | .
CCN(CC)S(=O)(=O)c1ccc(OC)c(NC(=O)Cn2cnc3c2c(=O)n(C)c(=O)n3C)c1 | 73% | 16% | 1% | ? | -25% | -10%
SMILES | HP1b binding inh | VDR inhibitor | G9a inh | BAZ2B block | JMJD2A Tudor inh | PLK1 PBD inh | others
CC(=O)NC(c1cc(Cl)c2cccnc2c1O)C(C)C (stereo not drawn) | 32% | -13% | 9%[12.7 µM] | 79µM* | ? | . | 12-hLO 8HQ R1=2.6µM*;JMJD2E inh=23µM*
O=C1CCCC2=C1C1(CCOCC1)N=C(Nc1nc3ccccc3o1)N2 | . | . | . | . | -23% | .
O=C1NC(c2ccccn2)Nc2sc3c(c21)CCC3 (stereo not drawn) | 11% | -8% | 22µM* | ? | ? | -25%
CCCc1ccc(C2C3=C(CC(C)(C)CC3=O)NC3=C2C(=O)c2ccccc23)cc1 (stereo not drawn) | -37% | -10% | 35µM* | 25µM* | ? | -13%
COC(=O)c1cn(C(=O)c2ccc(OC)c(OC)c2)c2ccccc12 | 41% | -4% | . | 5% | -19% | -7%
COc1ccc(Nc2nnc(SCc3cc([N+](=O)[O-])cc4c3OCOC4)s2)cc1 | -4% | -7% | ? | -10% | -27% | ?
CCCNC(=O)c1ccc(N2CCC3(CC2)CC(c2ccccc2)=NO3)c(NC(=O)Cc2ccc(F)cc2)c1 | 28% | -5% | 50µM* | ? | -32% | 1%
CCOc1ccc(NCc2cccn2-c2nnc(N3CCC(C(=O)NCCCN4CCCCC4)CC3)s2)cc1 | ? | 12% | 40µM* | 40µM* | 50µM* | -10%
O=C(c1ccc(Cl)cc1)c1c[nH]c(C(=O)NNc2ccccc2)c1 | 34% | 14% | 20µM* | -31% | -12% | -19%
O=C(CN1CCN(C(=O)c2cccc(-n3cnnn3)c2)CC1)Nc1ccccc1Cl | 15% | -4% | 0%[12.7 µM] | 6% | -11% | -3%
O=C(CNC(=O)c1ccccc1F)OCc1nc2ccccc2s1 | 45% | -17% | 0% | -2% | 5% | -7%
O=C(CSc1nnc(NC(=O)c2ccccc2)s1)NCC1CCCO1 (stereo not drawn) | 30% | -14% | ? | -13% | -10% | -4%
CC(=O)Nc1ccc(S(=O)(=O)N2CCN(c3nc4ccccc4n3CC(C)C)CC2)cc1 | 46% | -2% | . | -7% | -20% | 1%
CCCN(CC1CC1)C(=O)CSc1ncnc2sccc12 | 55% | -18% | 40µM* | 2% | -7% | -6%
O=C(CCCCl)NC(=S)Nc1ccc(N2CCOCC2)cc1 | 19% | -4% | . | -16% | -19% | -4%
